# Where “and” joins values, the source holds several entries; their conditions need not be identical. Equal values may be shown once. Where a name gives a salt, the structure may show the parent alone. Hit rate of the full screen: of about 5,800 compounds, about 620 (11%) showed activity. The sample holds actives, similar compounds and a random draw of the others, so the mix is not that of the screen. Unmarked numbers belong to inactive results.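 The calls were made as follows: active = score above a cut-off or among the top three wells of a plate; in these data no inactive exceeds 0.85.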
# Tested on: primary human hepatic stellate cells (donor 1)
# Experiment: scaled lipid accumulation score (0 = DMSO-like, 1 = nortriptyline-like); higher = stronger HSC inactivation (lipid re-accumulation), active = hit call of the paper
# Settings: 48 h
# [1] = library stock concentration: 1 mM
# [2] = library stock concentration: 10 mM
# [3] = library stock concentration: 3.33 mM
# [4] = library stock concentration: 80 uM
# [5] = library stock concentration: 400 uM
# [6] = library stock concentration: 2 mM
# [7] = library stock concentration: 6.4 mM
structure (smiles),measurement,setting,value
COc1c2c(nc3ccccc13)OC(C(C)(O)CO)C2 (stereo not given) [Dubinidine],scaled lipid accumulation score,,≤ 0
O=C(O)CCCC=CCC1C(O)CC(O)C1C=CC(O)COc1cccc(C(F)(F)F)c1 [15(S)-Fluprostenol],scaled lipid accumulation score,[1],≤ 0
CCCCCCCCC=CCCCCCCCCOCCOP(=O)([O-])OCC[N+](C)(C)C [Oleyloxyethyl Phosphorylcholine],scaled lipid accumulation score,[1],≤ 0
CC/C=C\C/C=C\C/C=C\C/C=C\CCCCCCC(=O)OCC [.omega.-3 Arachidonic Acid ethyl ester],scaled lipid accumulation score,[1],≤ 0
CCCCCCCCCCCCCCCCCCCCCCCCC(=O)OC [Pentacosanoic Acid methyl ester],scaled lipid accumulation score,[1],≤ 0
CCCc1cc(C(=O)c2ccc(-c3ccccc3)cc2)ccc1OCCCN1CCCc2c(OC(C)(C)C(=O)O)cccc21,scaled lipid accumulation score,[1],≤ 0
CCCCCCCCC=CCCCCCCCCCCCC(N)=O [13-Docosenamide],scaled lipid accumulation score,[1],≤ 0
[O-][n+]1cccc(CO)c1,scaled lipid accumulation score,[2],≤ 0
CCCCC/C=C\C/C=C\C/C=C\C/C=C\CCCC(=O)OC(CO)CO [2-Arachidonoylglycerol],scaled lipid accumulation score,[1],0.011
CCCCC/C=C\C/C=C\C/C=C\C/C=C\CCCC(=O)OC(CO)CO [2-Arachidonoyl Glycerol],scaled lipid accumulation score,[1],≤ 0
CCCCCCCCCCCCC[N+](C)(C)Cc1ccccc1 [Benzalkonium chloride],scaled lipid accumulation score,[2],0.182
"CCCCCCCCCCCCCCCCn1cc[n+](Cc2ccccc2)c1C [eEF-2 Kinase Inhibitor, NH125]",scaled lipid accumulation score,[3],0.247
CCCCCCCCCCCCCCCCn1cc[n+](Cc2ccccc2)c1C.[I-],scaled lipid accumulation score,[3],0.92 (active)
CCCCCCCCCCCCCCCCn1cc[n+](Cc2ccccc2)c1C,scaled lipid accumulation score,[4],≤ -0.001
same,scaled lipid accumulation score,[5],≤ -0.001
same,scaled lipid accumulation score,[6],≤ -0.001
same,scaled lipid accumulation score,[2],0.213 and 0.435
CC/C=C\C/C=C\C/C=C\CCCCCCCC(=O)N[C@@H](Cc1ccc(O)cc1)C(=O)O [N-(.alpha.-Linolenoyl) Tyrosine],scaled lipid accumulation score,[1],≤ 0
"CCCCC/C=C\C=C\CCCCCCCCC(=O)O [10(E),12(Z)-Conjugated Linoleic Acid]",scaled lipid accumulation score,[1],0.069
CCC=CCC=CCC=CCC=CCCCCC(=O)OCC [Stearidonic Acid ethyl ester],scaled lipid accumulation score,[1],≤ 0
CC(=O)N[C@@H](CSC/C=C(\C)CC/C=C(\C)CC/C=C(\C)CCC=C(C)C)C(=O)O [N-acetyl-S-geranylgeranyl-L-Cysteine],scaled lipid accumulation score,[1],≤ 0 and ≤ -0.021
Cc1cncc(CN2CCC(=C3c4ccc(Cl)cc4CCc4cccnc43)CC2)c1 [Rupatadine Fumarate],scaled lipid accumulation score,[3],0.371
Cc1cccc(CN2CCN(C(c3ccccc3)c3ccc(Cl)cc3)CC2)c1 (stereo not given) [Meclizine hydrochloride],scaled lipid accumulation score,[2],0.376 and 0.485
CCOC(=O)N1CCC(=C2c3ccc(Cl)cc3CCc3cccnc32)CC1 [Loratidine],scaled lipid accumulation score,[2],0.128
Cc1cccc(CN2CCN(C(c3ccccc3)c3ccc(Cl)cc3)CC2)c1 (stereo not given) [Meclozine dihydrochloride],scaled lipid accumulation score,,0.368
Cc1cncc(CN2CCC(=C3c4ccc(Cl)cc4CCc4cccnc43)CC2)c1.O=C(O)C=CC(=O)O [Rupatadine Fumarate],scaled lipid accumulation score,[2],0.862 (active)
Clc1ccc2c(c1)CCc1cccnc1C2=C1CCNCC1 [Desloratadine],scaled lipid accumulation score,[3],0.268
same,scaled lipid accumulation score,[2],0.837
C(=C(\CCNC1)/C1)(/c2c(cccn2)CC3)\c(ccc(Cl)c4)c34 [Desloratadine],scaled lipid accumulation score,[7],1.03 (active)
CCOC(=O)N1CCC(=C2c3ccc(Cl)cc3CCc3cccnc32)CC1 [Loratadine],scaled lipid accumulation score,[3],≤ 0
same,scaled lipid accumulation score,library stock concentration: 5.2 mM,≤ 0
same,scaled lipid accumulation score,[2],≤ 0 and 0.008
CCOC(=O)N1CCC(=C2c3ccc(Cl)cc3CCc3cccnc32)CC1,scaled lipid accumulation score,[2],≤ 0
Clc1ccc2c(c1)CCc1cccnc1C2=C1CCNCC1,scaled lipid accumulation score,[2],1.52 (active)
Clc1ccc2c(c1)CCc1cccnc1C2=C1CCNCC1 [Desloratidine],scaled lipid accumulation score,[7],0.46
CCCCC/C=C/C/C=C/C/C=C/C/C=C/CCCC(=O)Oc1ccc2ccc(=O)oc2c1 [7-hydroxycoumarinyl Arachidonate],scaled lipid accumulation score,[1],≤ 0
CC(C)(C)c1nc2c3cc[nH]c(=O)c3c3cc(F)ccc3c2[nH]1 [JAK Inhibitor I],scaled lipid accumulation score,[3],≤ 0
CC(C)(C)c1nc2c3cc[nH]c(=O)c3c3cc(F)ccc3c2[nH]1 [Merck -5 (0.4 mM)],scaled lipid accumulation score,[5],≤ -0.005
CC(C)(C)c1nc2c3cc[nH]c(=O)c3c3cc(F)ccc3c2[nH]1 [Merck -5 (10 mM)],scaled lipid accumulation score,[2],0.114
CC(C)(C)c1nc2c3cc[nH]c(=O)c3c3cc(F)ccc3c2[nH]1 [Merck -5 (2 mM)],scaled lipid accumulation score,[6],≤ -0.005
COc1ccc2c(c1)c(CC(=O)NCCc1ccccc1)c(C)n2C(=O)c1ccc(Cl)cc1 [N-(2-phenylethyl)-Indomethacin amide],scaled lipid accumulation score,[1],0.049
O=c1ncn2nc(Sc3ccc(F)cc3F)ccc2c1-c1c(Cl)cccc1Cl,scaled lipid accumulation score,[4],0.019
same,scaled lipid accumulation score,[5],0.039
same,scaled lipid accumulation score,[6],0.129
same,scaled lipid accumulation score,[3],0.019
same,scaled lipid accumulation score,[2],≤ 0 and 0.119
C[C@@H](O)[C@H]1C(=O)N2C(C(=O)OCOC(=O)C(C)(C)C)=C(SC3CN(C4=NCCS4)C3)[C@H](C)[C@H]12 [Tebipenem Pivoxil],scaled lipid accumulation score,[3],≤ 0
same,scaled lipid accumulation score,[2],≤ 0
"O=P(O)(O)O[C@H]1[C@@H](O)[C@H](O)[C@@H](OP(=O)(O)O)[C@H](OP(=O)(O)O)[C@H]1O [D-myo-Inositol-2,4,5-triphosphate (sodium salt)]",scaled lipid accumulation score,[1],≤ 0
O=C1C(Cl)=C(N2C(=O)CCC2=O)C(=O)c2ccccc21 [MEK Inhibitor II],scaled lipid accumulation score,[3],0.073
CCCCCCCCCCCCCC(=O)OCC [Myristic Acid ethyl ester],scaled lipid accumulation score,[1],0.028
COc1cc2ncnc(Nc3ccc(O)c(Br)c3)c2cc1OC,scaled lipid accumulation score,[3],≤ 0
same,scaled lipid accumulation score,[2],≤ 0
COc1cc2c(Nc3ccc(Br)cc3F)ncnc2cc1OCC1CCN(C)CC1 [Vandetanib],scaled lipid accumulation score,[6],1.27 (active)
same,scaled lipid accumulation score,[2],1.66 (active)
COc1cc2c(Nc3ccc(Br)cc3F)ncnc2cc1OCC1CCN(C)CC1 [Vandetanib (ZD6474)],scaled lipid accumulation score,[3],1.18 (active)
"COc1cc2c(Nc3ccc(Br)cc3F)ncnc2cc1OCC1CCN(C)CC1 [Vandetanib  (ZD6474, Zactima) (0.4 mM)]",scaled lipid accumulation score,[5],1.1 (active)
"COc1cc2c(Nc3ccc(Br)cc3F)ncnc2cc1OCC1CCN(C)CC1 [Vandetanib  (ZD6474, Zactima) (2 mM)]",scaled lipid accumulation score,[6],0.855 (active)
COc1cc2ncnc(Nc3ccc(Cl)cc3F)c2cc1OC,scaled lipid accumulation score,[3],≤ 0
same,scaled lipid accumulation score,[2],≤ 0 and ≤ -0.001
COc1cc2/c(=N/c3ccc(Br)cc3F)nc[nH]c2cc1OCC1CCN(C)CC1 [Vandetanib (ZD6474)],scaled lipid accumulation score,[2],0.754
"COc1cc2/c(=N/c3ccc(Br)cc3F)nc[nH]c2cc1OCC1CCN(C)CC1 [Vandetanib  (ZD6474, Zactima) (10 mM)]",scaled lipid accumulation score,[2],0.445
COc1cc2ncnc(Nc3ccc(O)c(Br)c3)c2cc1OC [JAK3 Inhibitor II],scaled lipid accumulation score,[3],≤ 0
COc1cc2/c(=N/c3ccc(Br)cc3F)nc[nH]c2cc1OCC1CCN(C)CC1 [Vandetanib],scaled lipid accumulation score,[4],0.09
same,scaled lipid accumulation score,[5],0.381
C=CC(=O)N1CCC(Oc2cc3c(Nc4ccc(Cl)c(Cl)c4F)ncnc3cc2OC)CC1 [Poziotinib],scaled lipid accumulation score,[4],0.111
same,scaled lipid accumulation score,[5],0.281
same,scaled lipid accumulation score,[6],0.059
same,scaled lipid accumulation score,[2],0.72
COc1c2ccoc2nc2c(OC)c(OCC(O)C(C)(C)O)ccc12 (stereo not given) [Evoxine],scaled lipid accumulation score,,≤ 0
COc1ccc(CCN(C)CCCC(C#N)(c2ccc(OC)c(OC)c2)C(C)C)cc1OC (stereo not given) [Verapamil hydrochloride],scaled lipid accumulation score,[2],0.587
COc1ccc(CCN(C)CCCC(C#N)(c2ccc(OC)c(OC)c2)C(C)C)cc1OC (stereo not given) [Verapamil],scaled lipid accumulation score,library stock concentration: 4.4 mM,0.416
COc1ccc(CCN(C)CCCC(C#N)(c2ccc(OC)c(OC)c2)C(C)C)cc1OC (stereo not given) [Verapamil HCl],scaled lipid accumulation score,[3],0.332
same,scaled lipid accumulation score,[2],0.536
COc1ccc(CCN(C)CCCC(C#N)(c2ccc(OC)c(OC)c2)C(C)C)cc1OC (stereo not given) [Verapamyl hydrochloride],scaled lipid accumulation score,,0.545
O=C(O)Cc1c2ccccc2n2c1[nH]c(=O)c1ccccc12,scaled lipid accumulation score,[4],≤ -0.001
same,scaled lipid accumulation score,[5],≤ -0.001
same,scaled lipid accumulation score,[6],≤ -0.001
same,scaled lipid accumulation score,[2],≤ -0.001
CCCCC[C@H](O)/C=C/[C@H]1C(=O)C[C@H](O)[C@@H]1C/C=C\CCCC(=O)OC [Prostaglandin D2 methyl ester],scaled lipid accumulation score,[1],≤ 0
CNCc1cc(-c2ccccc2F)n(S(=O)(=O)c2cccnc2)c1,scaled lipid accumulation score,[3],0.046
same,scaled lipid accumulation score,[2],0.471
CC(C)=CCC/C(C)=C/CC/C(C)=C/CC[C@]1(C)CCc2c(C)c(O)c(C)c(C)c2O1 [.alpha.-Tocotrienol],scaled lipid accumulation score,[1],0.026
CCCc1c(OCC(O)COc2ccc3c(=O)cc(C(=O)O)oc3c2CCC)ccc(C(C)=O)c1O (stereo not given),scaled lipid accumulation score,[2],≤ -0.001
c1ccc2[nH]cnc2c1 [DRB (Benzimidazole)],scaled lipid accumulation score,library stock concentration: 15.7 mM,0.081

# From the supplement of paper PMC9135407
